# Results as given in PubChem BioAssay AID652162 (Broad Institute, 2013).
# Values joined by “and” are separate entries in the source; they are usually repeats but may differ in a detail not shown here. Identical values can stand only once. The campaign covered roughly 350,000 compounds. About 840 (0.24%) were called active. Cut-off read from the data, not from the text of the source: active = inhibition above about 10%; inactive = the rest. The entries come from a sample that favours actives as a whole.
# Biological target: Toxin B (Clostridioides difficile) (UniProt P18177)
# Sequence (P18177 whole entry, looked up): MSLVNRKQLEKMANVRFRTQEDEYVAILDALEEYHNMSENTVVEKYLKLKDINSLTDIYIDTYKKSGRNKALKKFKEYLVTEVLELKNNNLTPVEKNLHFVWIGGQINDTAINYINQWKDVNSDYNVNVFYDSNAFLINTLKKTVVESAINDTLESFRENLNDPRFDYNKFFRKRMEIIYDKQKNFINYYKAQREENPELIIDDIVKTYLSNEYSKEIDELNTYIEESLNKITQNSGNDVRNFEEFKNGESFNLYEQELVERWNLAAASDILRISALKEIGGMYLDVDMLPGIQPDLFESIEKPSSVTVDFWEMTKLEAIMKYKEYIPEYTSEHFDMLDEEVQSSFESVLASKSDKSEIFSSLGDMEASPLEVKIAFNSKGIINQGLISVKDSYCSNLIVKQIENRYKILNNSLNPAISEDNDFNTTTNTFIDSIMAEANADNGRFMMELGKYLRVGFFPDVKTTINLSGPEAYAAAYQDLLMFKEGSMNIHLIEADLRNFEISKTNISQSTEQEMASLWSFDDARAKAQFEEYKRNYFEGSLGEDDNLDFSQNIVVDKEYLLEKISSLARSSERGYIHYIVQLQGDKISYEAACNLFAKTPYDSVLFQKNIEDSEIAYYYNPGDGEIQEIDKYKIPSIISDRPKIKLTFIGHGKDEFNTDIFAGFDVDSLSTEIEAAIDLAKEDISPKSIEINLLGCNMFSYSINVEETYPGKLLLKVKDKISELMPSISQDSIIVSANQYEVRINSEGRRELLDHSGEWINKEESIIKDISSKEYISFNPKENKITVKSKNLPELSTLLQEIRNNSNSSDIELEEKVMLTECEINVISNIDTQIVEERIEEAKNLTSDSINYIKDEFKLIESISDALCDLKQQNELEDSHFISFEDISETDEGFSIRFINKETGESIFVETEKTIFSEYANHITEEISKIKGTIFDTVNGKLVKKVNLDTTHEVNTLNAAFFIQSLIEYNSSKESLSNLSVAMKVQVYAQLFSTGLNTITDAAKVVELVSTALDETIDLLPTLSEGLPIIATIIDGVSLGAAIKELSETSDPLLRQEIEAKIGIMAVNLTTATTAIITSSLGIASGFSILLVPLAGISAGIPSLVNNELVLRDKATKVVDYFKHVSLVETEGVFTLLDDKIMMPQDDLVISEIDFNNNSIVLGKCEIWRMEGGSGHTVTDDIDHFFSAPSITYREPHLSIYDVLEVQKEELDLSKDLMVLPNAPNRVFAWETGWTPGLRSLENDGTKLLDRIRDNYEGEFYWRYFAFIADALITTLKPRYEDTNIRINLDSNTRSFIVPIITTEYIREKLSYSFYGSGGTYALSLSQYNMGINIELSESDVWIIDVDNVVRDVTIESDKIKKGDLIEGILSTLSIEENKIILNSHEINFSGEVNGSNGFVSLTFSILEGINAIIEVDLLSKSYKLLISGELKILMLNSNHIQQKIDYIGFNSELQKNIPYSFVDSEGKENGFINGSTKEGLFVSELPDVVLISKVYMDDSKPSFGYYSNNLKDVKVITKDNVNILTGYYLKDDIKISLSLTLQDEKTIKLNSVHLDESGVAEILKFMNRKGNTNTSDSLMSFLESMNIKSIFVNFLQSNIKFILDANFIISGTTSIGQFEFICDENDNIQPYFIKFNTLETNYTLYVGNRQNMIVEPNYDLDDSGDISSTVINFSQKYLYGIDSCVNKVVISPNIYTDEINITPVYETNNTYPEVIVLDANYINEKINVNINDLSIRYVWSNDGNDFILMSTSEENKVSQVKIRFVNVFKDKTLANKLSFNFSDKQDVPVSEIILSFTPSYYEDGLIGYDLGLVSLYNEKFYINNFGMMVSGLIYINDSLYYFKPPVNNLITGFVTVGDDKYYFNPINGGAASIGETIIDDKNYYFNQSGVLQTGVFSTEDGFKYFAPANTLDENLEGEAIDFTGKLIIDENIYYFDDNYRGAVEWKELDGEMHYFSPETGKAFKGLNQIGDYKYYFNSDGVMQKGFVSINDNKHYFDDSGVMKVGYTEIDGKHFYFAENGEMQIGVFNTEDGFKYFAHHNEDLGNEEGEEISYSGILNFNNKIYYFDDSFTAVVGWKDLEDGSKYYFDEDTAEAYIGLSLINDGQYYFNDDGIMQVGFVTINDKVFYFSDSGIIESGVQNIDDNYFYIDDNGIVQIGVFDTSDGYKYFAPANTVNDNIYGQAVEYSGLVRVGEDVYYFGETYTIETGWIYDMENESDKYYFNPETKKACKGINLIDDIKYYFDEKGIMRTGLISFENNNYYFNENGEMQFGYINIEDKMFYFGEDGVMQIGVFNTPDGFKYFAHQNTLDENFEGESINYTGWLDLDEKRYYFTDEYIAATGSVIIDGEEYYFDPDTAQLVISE
# Test: TcdB glycohydrolase inhibitors, primary screen, biochemical, single point, plate reader (AID 652162)
# Settings: TcdB glycohydrolase enzymatic assay, at 9.99 µM, stronger effect = higher value
row,Compound,inhibition
1,CN1C(=O)c2cc(NC(=O)c3ccccc3)ccc2OC[C@@H]2O[C@H](CC(=O)NCC3CC3)CC[C@@H]21,0.093% (inactive)
2,CCc1ccc(N2CC(O)=C(c3nc4ccccc4c(=O)[nH]3)C2=N)cc1,2.4% (inactive)
3,C[C@@H]1CN([C@H](C)CO)C(=O)c2cccc(NS(=O)(=O)c3ccc(F)cc3)c2O[C@@H]1CN(C)C(=O)Nc1ccc(C(F)(F)F)cc1,0.036% (inactive)
4,C[C@H]1CN([C@@H](C)CO)C(=O)c2cc(NS(=O)(=O)c3ccccc3)ccc2O[C@@H]1CN(C)C(=O)NC1CCCCC1,3.22% (inactive)
5,COCC(=O)Nc1ccc2c(c1)C(=O)N(C)[C@@H]1CC[C@H](CC(=O)NCCc3ccccc3)O[C@@H]1CO2,-0.476% (inactive)
6,CN(C)c1ccc(C(=S)N2CCN(C(=S)Nc3ccc(Cl)cc3)CC2)cc1,17.4% (active)
7,C[C@@H]1CN([C@@H](C)CO)C(=O)c2cc(NC(=O)Nc3ccc(C(F)(F)F)cc3)ccc2O[C@@H](C)CCCCO[C@@H]1CN(C)C(=O)Nc1cccc2ccccc12,-0.569% (inactive)
8,COc1cccc(-n2c(=S)sc3c(=O)n(-c4ccccc4OC)c(SCC4OCCO4)nc32)c1,1.51% (inactive)
9,C[C@@H]1CN([C@H](C)CO)C(=O)CCCn2cc(nn2)CO[C@@H]1CN(C)C(=O)Nc1ccc(-c2cccs2)cc1,-8.3% (inactive)
10,O=C(c1ccc(N2CCOCC2)c([N+](=O)[O-])c1)N1CCN(S(=O)(=O)c2cccs2)CC1,3.29% (inactive)
11,O=C(COc1ccc([N+](=O)[O-])cc1Cl)Nc1ccc2[nH]c(=O)[nH]c2c1,0.327% (inactive)
12,COc1cccc2cc(/C(C)=N/NC(=O)c3ccco3)oc12,14% (active)
13,O=C(c1ccc(N2CCOCC2)c([N+](=O)[O-])c1)N1CCN(c2ccccc2F)CC1,10.3% (active)
14,COc1ccccc1-c1cnc2c(c1)C(=O)N([C@H](C)CO)C[C@H](C)[C@H](CN(C)C(=O)CN(C)C)O2,0.748% (inactive)
15,C[C@@H]1CN([C@H](C)CO)C(=O)c2cc(NC(=O)Nc3cccc4ccccc34)ccc2O[C@H]1CN(C)C(=O)Nc1ccccc1,-0.695% (inactive)
16,C[C@@H]1CN([C@H](C)CO)C(=O)c2cc(NS(=O)(=O)c3ccc(Cl)cc3)ccc2O[C@@H](C)CCCCO[C@H]1CN(C)Cc1ccccc1,-0.656% (inactive)
17,COc1cccc2cc(C(=O)NCc3ccc(C)cc3)c(=N)oc12,0.357% (inactive)
18,O=C(Cc1ccccn1)N[C@H]1CC[C@H](CCn2cc(-c3ccc(F)cc3)nn2)O[C@H]1CO,-7.26% (inactive)
19,CC(=O)N1CCCCN2[C@H](C1)[C@@H](c1ccc(-c3ccc(F)cc3)cc1)[C@@H]2CO,-0.351% (inactive)
20,C[C@@H]1CN([C@H](C)CO)C(=O)c2cc(-c3ccc(C(=O)N(C)C)cc3)cnc2O[C@H]1CN(C)C(=O)C1CC1,1.01% (inactive)
21,O=C(N/C(=C\c1ccc(F)cc1)C(=O)N1CCCCCC1)c1ccccc1,1.06% (inactive)
22,O=C(C1CCC1)N1CC(=O)N2[C@H](CO)[C@H](c3ccc(C#CCc4ccccc4)cc3)[C@@H]2C1,0.603% (inactive)
23,CN(C)C(=O)c1ccc(-c2ccc([C@H]3[C@H](CO)N4CCCCN(S(C)(=O)=O)C[C@@H]34)cc2)cc1,-1.71% (inactive)

row,Compound,inhibition
1,CCC(=O)N(C)C[C@H]1Oc2cc(C#CC3CC3)ccc2S(=O)(=O)N([C@H](C)CO)C[C@H]1C,-0.263% (inactive)
2,CN1C(=O)c2cc(NC(=O)Nc3ccccc3F)ccc2OC[C@H]2O[C@H](CC(=O)NCc3ccc(-c4ccccc4)cc3)CC[C@H]21,-0.392% (inactive)
3,Cc1ccccc1-c1ccc(C2[C@@H]3CN(C(=O)C4CCCCC4)C[C@H]2N3)cc1 (stereo partly specified),-3.88% (inactive) and 0.934% (inactive)
4,CC(=O)C1=CCC(c2ccccc2)N(S(=O)(=O)c2ccc(C)cc2)C1 (stereo unspecified),13.2% (active)
5,O=C(C1CCOCC1)N1CC2(C1)[C@H](c1ccccc1)[C@H](CO)N2Cc1ccc(Cl)cc1,-0.452% (inactive)
6,O=C(Nc1ccc(F)cc1)N[C@H]1CC[C@H](CCn2cc(-c3ccc(F)cc3)nn2)O[C@@H]1CO,-2.54% (inactive)
7,Cc1ccccc1-n1c(SCC(=O)Nc2cccc3ccccc23)nc(O)cc1=O,1.39% (inactive)
8,O=C(Nc1cnccn1)c1cccnc1,1.15% (inactive)
9,Cc1cc(C(=O)Nc2ccc3c(c2)C(=O)N(C)[C@H]2CC[C@H](CC(=O)NCC(F)(F)F)O[C@@H]2CO3)no1,-0.366% (inactive)
10,CCOc1ccc(C(CC(=O)O)NC(=O)C23CC4CC(CC(C4)C2)C3)cc1OC (stereo unspecified),12.9% (active)
11,O=C(C[C@@H]1CC[C@@H]2[C@H](COC[C@H](O)CN2CC2CCOCC2)O1)NCC1CCCCC1,0.565% (inactive)
12,O=C(C[C@H]1CC[C@@H]2[C@H](COC[C@@H](O)CN2CC2CC2)O1)NCC1CC1,-1.35% (inactive)
13,COc1ccccc1N1CC(O)=C(c2nc3ccccc3s2)C1=N,14.9% (active)
14,CO[C@@H]1CN(C)C(=O)c2cc(NC(=O)c3ccc4c(c3)OCO4)ccc2OC[C@H](C)N(CCC(F)(F)F)C[C@H]1C,1.3% (inactive)
15,CC(=O)N(C)C[C@@H]1Oc2cc(-c3cncnc3)ccc2S(=O)(=O)N([C@@H](C)CO)C[C@H]1C,-0.296% (inactive)
16,O=C(C[C@H]1CC[C@H]2[C@@H](COC[C@H](O)CN2C(=O)c2ccccc2F)O1)NCc1ccccc1,0.135% (inactive)
17,COCC(=O)Nc1ccc2c(c1)OC[C@H](C)N(C(=O)c1ccccc1F)C[C@H](C)[C@H](OC)CN(C)C2=O,0.041% (inactive)
18,N#C[C@H]1N[C@H](CO)[C@H]1c1ccc(-c2cccc(F)c2)cc1,-1.58% (inactive)
19,Cc1ccccc1S(=O)(=O)NCC[C@@H]1CC[C@H](NC(=O)C2CCCCC2)[C@@H](CO)O1,0.652% (inactive)
20,O=C(Nc1cccc(Cl)c1)N[C@@H]1CC[C@@H](CCNC(=O)C2CCOCC2)O[C@@H]1CO,-0.908% (inactive)
21,CCS(=O)(=O)Nc1ccc2c(c1)C(=O)N(C)C[C@@H](OC)[C@@H](C)CN(C(=O)COC)[C@H](C)CO2,-1.04% (inactive)
22,C=CCn1c(SCc2ccccc2)nc2c1c(=O)[nH]c(=O)n2C,1.32% (inactive)
23,COCC(=O)N1CC[C@@H]2[C@@H](CO)Nc3ccc(-c4ccc(C(=O)N(C)C)cc4)cc3[C@@H]21,-1.67% (inactive)
